This note sets out measurements from ChEMBL document CHEMBL3988442, “University of Dundee, Small-Polar-MMV Screening Library” (2021).

The whole screen tested about 48,000 compounds, of which about 13,000 (27%) showed an effect of 50% or more. Some of the results follow.

The test system of the assay is Wolbachia pipientis. Briefly: Anti-Wolbachia Cell-Based Screen. Type of assay: functional. Further details: scale not given: in the data most compounds retested in dose-response had high values. The note with it: 5 µM.
On to `O=C([C@H]1COC[C@H]2CN(C3CCOCC3)C[C@H]21)N1CCCCO1`, for which the “Percent Effect” value was 5.01%. For the compound `COc1coc(C(=O)Nc2nc(-c3ccncc3)cs2)cc1=O`, the “Percent Effect” value stood at 126.8%. Consider `Cc1ccsc1C(Cn1ccnc1-c1ccccc1C(=O)O)N(C)C` (stereo not drawn), for which the “Percent Effect” value came to -13.02%. On to `CC(C)(C)c1nc(CN2CCCN(Cc3cccs3)CC2)no1`, for which the “Percent Effect” value worked out at 85.49%.

Consider `CC(C)(C)c1ncc(C(=O)N2CCC(N3CCSCC3)CC2)c(O)n1`, for which the “Percent Effect” value is on record as -20.12%.

With `CC(C)(O)c1cc(CC2(NCc3ccco3)COC2)no1`, the “Percent Effect” value amounted to -7.158%. As for `Cc1nc2cc(=O)[nH]n2c(C)c1CC(=O)Nc1cn[nH]c1`, the “Percent Effect” value is -20.81%. Take `CN1CCCc2cc(CNC(=O)c3ccc(NC4CC4)nc3)ccc21`: the “Percent Effect” value is on record as -0.6873%. Then `COc1cccc(OC2CN(C(=O)c3cc(CC(C)C)nn3C)C2)c1`, with -45.28%; and `CC(=O)c1ccc(OCC(=O)c2cccn2C)cc1`, with 104.8%; and `CN1CCCC(NC(=O)c2ccc(C(=O)c3cc[nH]c3)cc2)C1` (stereo not drawn), with 107.5%. Take `O=C(N1CCSCC1)C1(O)Cc2ccccc2C1`: the “Percent Effect” value is 1.421%. `CCC(O)CN1CCN(C(=O)c2csc(COC)n2)CC1` (stereo not drawn): the “Percent Effect” value is listed as -26.29%.

In the case of `CCCNC(=O)C(C)NC(=O)CCc1ccccc1Br` (stereo not drawn), the “Percent Effect” value is reported as -13.88%. With `Cc1ccc(OCC(=O)NCC(F)(F)F)nc1`, the “Percent Effect” value was -4.389%.

For the compound `O=C(C1=CCCC1)N1CCO[C@H]2[C@@H](OCC3CC3)CC[C@@H]21`, the “Percent Effect” value is reported as -8.51%. Regarding `CNc1ncc(CN(C)C2CCN(C(C)C)CC2)cn1`, the “Percent Effect” value is reported as 131.8%. For the compound `Cc1cnn(CCC(=O)N2CCC(Nc3cccnn3)CC2)c1`, the “Percent Effect” value is listed as 5.382%. Then `CCCNC(=O)CCC(=O)n1nc(C)c2ccccc21`, with 168.2%. On to `COCC1CN(Cc2ccc(OC)cc2)Cc2nnn(CC3CC3)c21.O=C(O)C(F)(F)F` (stereo not drawn), for which the “Percent Effect” value was determined as -5.304%. For `CCN(Cc1cc(=O)n2cc(Br)ccc2n1)C1CC1`, the “Percent Effect” value worked out at 1.133%. For `CCc1noc(CN2CCCC2C(=O)OCc2ccccc2)n1` (stereo not drawn), the “Percent Effect” value was 6.169%.

`CCc1nc(C2CCCN(C(=O)c3ccc(F)cc3)C2)no1` (stereo not drawn): the “Percent Effect” value is reported as 103.7%.

For `CCc1cc(N(C)Cc2c(C)nn(C)c2C)n2nccc2n1`, the “Percent Effect” value is on record as -6.903%. As for `O=C(c1ccc2c(c1)OCO2)N1CCN2C(=O)NC[C@H]2C1`, the “Percent Effect” value is on record as 6.694%. Take `CC(C)CN1CC[C@@H]2[C@@H]1CCN2S(=O)(=O)c1cccs1.O=C(O)C(F)(F)F`: the “Percent Effect” value was -11.08%. For the compound `O=C1CCCN1Cc1ncn2c1CN(C(=O)NC1CCCCC1)CCC2`, the “Percent Effect” value is 133.6%. On to `COc1ccc(OC)c(NC(=O)N2CCCC2c2ccco2)c1` (stereo not drawn), for which the “Percent Effect” value turned out to be -3.414%. In the case of `Cc1cccc(C)c1OCCC(=O)N1CCC(c2nncn2C)CC1`, the “Percent Effect” value worked out at 0.8719%.

In the case of `CC(C)NC(=O)NC[C@H]1OC[C@@H](NCc2ccccc2F)[C@@H]1O`, the “Percent Effect” value is given as -8.31%.

Take `Cc1cc(N2CCN(C(=O)CCc3scnc3C)CC2)nc(N)n1`: the “Percent Effect” value is on record as 8.877%. In the case of `CC(=O)N(C)c1nc(CN2CCN(c3nccs3)CC2)cs1`, the “Percent Effect” value was -57.57%. Consider `CC1CCCN(S(=O)(=O)NCCCn2ccc3ccccc32)C1` (stereo not drawn), for which the “Percent Effect” value is listed as -2.865%. Consider `CCOCC(=O)N1CCC(c2nccn2Cc2cscn2)CC1`, for which the “Percent Effect” value is listed as -5.535%. Regarding `COc1ccccc1N1CC(NC(=O)Cn2cc(C(C)C)nn2)CC1=O` (stereo not drawn), the “Percent Effect” value was determined as 82.88%.

Turning to `CN(CCOc1cccc(S(C)(=O)=O)c1)CC(F)F`, the “Percent Effect” value amounted to 95.25%.

Take `Cc1ccc(N2CCCC(NCC(=O)NCC3CC3)C2)nn1` (stereo not drawn): the “Percent Effect” value is listed as 1.938%. On to `CNC(=O)c1ccc(C(=O)N2CCCC(n3cc(C)cn3)C2)cn1` (stereo not drawn), for which the “Percent Effect” value is given as -2.2%.

For `Cc1nc(C(=O)N2CCN(S(C)(=O)=O)[C@@H]3CS(=O)(=O)C[C@@H]32)cs1`, the “Percent Effect” value is -1.846%. Regarding `Cc1n[nH]c(C)c1NC(=O)c1cccc(OCC(F)(F)F)n1`, the “Percent Effect” value is given as 9.795%. `CSCC(=O)N1CCN(CC(O)C(C)(C)C)CC1` (stereo not drawn): the “Percent Effect” value turned out to be -10.26%.

For `CCN(C)c1ncnc2c1CCN(c1ccc(C)nn1)CC2`, the “Percent Effect” value amounted to 88.89%. Take `Cc1cc(C)n(C2CN(CC(=O)NCC(C)(C)N3CCOCC3)C2)n1`: the “Percent Effect” value is on record as 4.363%.

`O=C1OCCC1N1CCN(c2cnccn2)CC1` (stereo not drawn): the “Percent Effect” value is recorded as -13.03%. Regarding `COc1cccc(C(C(=O)O)N2CCCN(C3CCCC3)CC2)c1OC` (stereo not drawn), the “Percent Effect” value is 17.91%. With `N#Cc1ccccc1CN1CCCC(c2nccn2CC2CCC2)C1` (stereo not drawn), the “Percent Effect” value was 17.05%.

Take `Cc1ncc(CC(=O)N2CCC3(CCC(=O)N(C4CC4)C3)CC2)c(=O)[nH]1`: the “Percent Effect” value is 3.916%.

Regarding `CCn1cc2c(n1)CN(Cc1ccc(F)cc1)CC2COCC1CC1.O=C(O)C(F)(F)F` (stereo not drawn), the “Percent Effect” value was -4.171%. In the case of `Cc1csc2c(=O)n3c(nc12)CCN(C(=O)c1cccnc1)CC3` it was -6.131%. As for `O=S1(=O)C[C@@H]2[C@H](C1)N(Cc1cc(Cl)cc(Cl)c1)CCN2CC1CC1`, the “Percent Effect” value is recorded as 5.878%. Take `Cc1[nH]c(-c2ccccc2)nc1C(=O)N1CCC(O)(CO)CC1`: the “Percent Effect” value is given as -2.686%. For the compound `Cc1cnc(N2CCN3C[C@H](OCc4cccc(C)n4)C[C@H]3C2)nc1.O=C(O)C(F)(F)F.O=C(O)C(F)(F)F.O=C(O)C(F)(F)F`, the “Percent Effect” value is on record as -4.424%. In the case of `COCC(=O)N1CCCN(Cc2c(C)nc3ccc(Cl)cn23)CC1` it was -0.9556%. With `Cc1ccc(CN2CCc3nc(C(C)C)nc(O)c3CC2)s1`, the “Percent Effect” value stood at 101.1%.

For `CCn1cnnc1C1CCN(C(=O)c2ccnc(N(C)C)c2)CC1`, the “Percent Effect” value was found to be 117.4%. In the case of `O=S1(=O)C[C@@H]2[C@H](C1)N(Cc1cccc(O)c1)CCN2CC1CC1`, the “Percent Effect” value is reported as -9.844%. In the case of `O=C(Cc1noc2ccccc12)N1CCCC1c1noc(C2CC2)n1` (stereo not drawn) it was 8.423%; in that of `COCC(=O)N1CCCN(C(=O)C2Cc3ccccc3CN2C)CC1` (stereo not drawn), -0.0278%. For the compound `CCc1nnsc1C(=O)NCCn1nc2ccccn2c1=O`, the “Percent Effect” value was 6.254%.

Take `O=C(C1=CCCC1)N1C[C@H](Oc2cccnc2)[C@H]2OCCC[C@H]21`: the “Percent Effect” value came to 9.91%. For `Cc1ccc(CNC(=O)CN2CCN(CC(O)c3ccco3)CC2)cc1.Cl.Cl` (stereo not drawn), the “Percent Effect” value was determined as 0.6703%.

On to `O=C(NCCO)NCC(c1ccccc1)N1CCc2sccc2C1` (stereo not drawn), for which the “Percent Effect” value is 12.78%. Then `CCCN1CCc2nc(SCc3ccccc3)[nH]c(=O)c2C1`, with 19.11%; and `COc1ccc(C(=O)N2CCCC(NC(=O)C(C)C)C2)c(O)c1` (stereo not drawn), with 103.8%; and `CC(C)OCCCNC(=O)CS(=O)(=O)Cc1ccc(Cl)cc1`, with 111.2%. On to `O=c1n(Cc2ccccn2)nc(C2CCNCC2)n1Cc1ccccc1`, for which the “Percent Effect” value is recorded as -4.835%. Then `Cc1cnn(CCNCc2csc(-c3ccc4c(c3)OCO4)n2)c1`, with -11.61%; and `CCOc1ncccc1C(=O)N1CCCC(c2nncn2C)C1` (stereo not drawn), with 139.9%; and `CN(C)CCOCc1cncc2c1CCN(Cc1ccccn1)C2.O=C(O)C(F)(F)F.O=C(O)C(F)(F)F.O=C(O)C(F)(F)F`, with 94.64%. On to `COCCCNC(=O)CN(C)C(C)c1nc(C)no1` (stereo not drawn), for which the “Percent Effect” value is reported as 131.6%.

On to `O=C(c1cccnc1-n1cccn1)N1CCN(CC2CC2)CC1`, for which the “Percent Effect” value is given as -16.04%. In the case of `CSCCC1c2nc[nH]c2CCN1Cc1cc(Cl)ccc1O` (stereo not drawn), the “Percent Effect” value is given as -0.8881%. Then `CC(=O)Nc1nc2c(s1)C(C)(C)Nc1ccccc1S2`, with 66.2%. In the case of `Cn1ncc(N2CCN(Cc3ccc(S(C)(=O)=O)cc3)CC2)cc1=O`, the “Percent Effect” value is reported as -9.751%. With `CN1CCC(CNC(=O)c2ccc(O)nc2)c2ccccc21` (stereo not drawn), the “Percent Effect” value is recorded as -12.01%. As for `CC(NC(=O)COc1ccccc1C(=O)O)c1ccc(F)cc1` (stereo not drawn), the “Percent Effect” value is -21.32%. In the case of `O=C(c1cccn2ccnc12)N1CCCN(c2cccnn2)CC1` it was -3.729%; in that of `CSC(CNS(C)(=O)=O)c1cccc(Cl)c1` (stereo not drawn), 9.109%. As for `CCCC(CNc1cc(C(C)C)nc2ccnn12)N(C)C` (stereo not drawn), the “Percent Effect” value is -7.916%. `CN1CCOC(CN(C(=O)CCc2ccco2)c2nccs2)C1` (stereo not drawn): the “Percent Effect” value is recorded as 89.12%. Then `Cn1cnc2c1C(C(=O)N1CCCC1)N(CC1CC1)CC2.O=C(O)C(F)(F)F` (stereo not drawn), with 6.577%; and `Cc1cc(CN2Cc3ccccc3CC2c2nnc(C)o2)no1` (stereo not drawn), with 108.3%. Turning to `O=c1n(CC2CCCCO2)nc(CC2CCNCC2)n1-c1ccccc1` (stereo not drawn), the “Percent Effect” value is on record as 26.34%. For `CCc1nnsc1C(=O)N1CCOC(c2nc(C)n[nH]2)C1` (stereo not drawn), the “Percent Effect” value is 12.72%. Then `O=C(CCS(=O)(=O)C1CCCC1)N1CCC(O)(C(F)(F)F)C1` (stereo not drawn), with -5.456%; and `CC(=O)c1cccc(OCCCC(=O)N(C)Cc2cccc(O)c2)c1`, with -0.5874%.

`Cc1cc(C(=O)N2CCCC2c2nc(C)cc(O)n2)on1` (stereo not drawn): the “Percent Effect” value is 93.31%. Then `COCC(C)(O)CNC(=O)Nc1cccc(OC)c1OC` (stereo not drawn), with 4.697%. As for `CC(C)n1nc(CN2CCOCC2)c2c1CN(Cc1ccsc1)C2.O=C(O)C(F)(F)F.O=C(O)C(F)(F)F`, the “Percent Effect” value is listed as -3.193%.

In the case of `Cc1nn(C)c(C)c1C1CCCN1Cc1nc2ccccc2c(=O)[nH]1` (stereo not drawn), the “Percent Effect” value is recorded as 97.01%. For `CC(C)N1CCCC2(CCN(Cc3nncn3C(C)C)C2)C1=O` (stereo not drawn), the “Percent Effect” value is on record as 92.74%. For the compound `CNC(=O)NC(=O)CNc1cc(C(=O)OC)cc(C(F)(F)F)c1`, the “Percent Effect” value is on record as 1.326%.

As to `COC(=O)c1ccc(CN2CCN(Cc3nc(C)no3)CC2)s1`, the “Percent Effect” value amounted to 97.03%.

On to `CSc1nc(C2CC2)nc(C)c1C(=O)NCc1cc(C)on1`, for which the “Percent Effect” value is -0.6929%. Turning to `c1cnc2nc(N3CCCC3c3nnc4n3CCCCC4)ccc2n1` (stereo not drawn), the “Percent Effect” value worked out at 123.3%.

In the case of `Cc1cnn(CCNCC(=O)NCC2(c3ccccc3)CCC2)c1`, the “Percent Effect” value came out at 6.79%. Consider `CN(C)CC1CSCCCN1S(=O)(=O)c1ccc(C(F)(F)F)cc1` (stereo not drawn), for which the “Percent Effect” value is recorded as 1.872%. As to `COc1ccccc1CN(C)Cc1ccnc(C2CCCO2)n1` (stereo not drawn), the “Percent Effect” value was 134%.

As to `Cc1c(Cl)cc(C(=O)N(CCO)Cc2nccn2C)cc1Cl`, the “Percent Effect” value is listed as -0.9396%.

With `c1nc(N2CCCCC2Cn2cncn2)c2sccc2n1` (stereo not drawn), the “Percent Effect” value is 0.3831%.

Consider `O=C(Cn1ccc2ncccc2c1=O)N1CCCCC1`, for which the “Percent Effect” value is recorded as -19.73%.

Turning to `CCCC(=O)N1CCc2nc3cc(OC)c(OC)cc3c(=O)n2CC1`, the “Percent Effect” value is reported as 121.4%. Then `N#CCCCn1cnc2c(F)cc(Br)cc2c1=O`, with 100.3%.
